The campaign covered roughly 5,500 compounds. About 2,000 (36%) were called active. Roughly 18% stayed inconclusive and do not appear here. Some of the results follow. Unmarked numbers belong to inactive results. Cut-off read from the data, not from the text of the source: active = normalized growth mostly below about 0.91 (no sharp cut-off); inconclusive = no clear call, values can overlap the other calls; inactive = mostly above about 0.92.
Assay: chemical genetic growth profiling, strain panel (AID 1159580);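 note: tested at 20 µM; growth read once vehicle control cultures reached saturation at 30 °C; 1 = growth at the plate median or of vehicle wells; lower values mean less growth of the strain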
Conditions: S. cerevisiae deletion strains, growth OD

O=C1Nc2ccccc2/C1=C\c1c(Cl)cccc1Cl
normalized growth (locus YAR019C, strain CDC15, hits give low values): 0.966
normalized growth (locus YBL105C, strain PKC1, hits give low values): 0.963
normalized growth (locus YBR135W, strain CKS1, hits give low values): 0.973
normalized growth (locus YBR136W, strain MEC1, hits give low values): 0.974
normalized growth (locus YBR160W, strain CDC28, hits give low values): 0.972
normalized growth (locus YDL017W, strain CDC7, hits give low values): 0.969
normalized growth (locus YDL028C, strain MPS1, hits give low values): 0.975
normalized growth (locus YDL101C, strain DUN1, hits give low values): 0.964
normalized growth (locus YDL108W, strain KIN28, hits give low values): 0.974
normalized growth (locus YDL132W, strain cdc53, hits give low values): 0.965
normalized growth (locus YDL214C, strain PRR2, hits give low values): 0.951
normalized growth (locus YDR052C, strain DBF4, hits give low values): 0.975
normalized growth (locus YDR054C, strain cdc34, hits give low values): 0.958
normalized growth (locus YDR226W, strain ADK1, hits give low values): 0.963
normalized growth (locus YDR477W, strain SNF1, hits give low values): 0.939
normalized growth (locus YER123W, strain YCK3, hits give low values): 0.945
normalized growth (locus YER133W, strain GLC7, hits give low values): 0.945
normalized growth (locus YFL009W, strain cdc4, hits give low values): 0.96
normalized growth (locus YFL029C, strain CAK1, hits give low values): 0.961
normalized growth (locus YFR003C, strain YPI1, hits give low values): 0.969
normalized growth (locus YFR019W, strain FAB1, hits give low values): 0.976
normalized growth (locus YFR028C, strain CDC14, hits give low values): 0.973
normalized growth (locus YGR040W, strain KSS1, hits give low values): 0.945
normalized growth (locus YGR052W, strain FMP48, hits give low values): 0.981
normalized growth (locus YGR092W, strain DBF2, hits give low values): 0.909
normalized growth (locus YHR030C, strain SLT2, hits give low values): 0.985
normalized growth (locus YHR079C, strain IRE1, hits give low values): 0.901
normalized growth (locus YHR082C, strain KSP1, hits give low values): 1.03
normalized growth (locus YHR205W, strain SCH9, hits give low values): 0.918
normalized growth (locus YIL147C, strain SLN1, hits give low values): 0.971
normalized growth (locus YJL095W, strain BCK1, hits give low values): 0.894
normalized growth (locus YJL128C, strain PBS2, hits give low values): 0.915
normalized growth (locus YJL157C, strain FAR1, hits give low values): 0.946
normalized growth (locus YJR016C, strain ILV3, hits give low values): 0.974
normalized growth (locus YJR066W, strain TOR1 (second series), hits give low values): 0.95
normalized growth (locus YJR066W, strain TOR1, hits give low values): 1.04
normalized growth (locus YKL048C, strain ELM1, hits give low values): 0.944
normalized growth (locus YKL067W, strain YNK1, hits give low values): 0.963
normalized growth (locus YKL101W, strain HSL1, hits give low values): 0.938
normalized growth (locus YKL193C, strain SDS22, hits give low values): 0.968
normalized growth (locus YKL203C, strain TOR2, hits give low values): 1.01
normalized growth (locus YLR113W, strain HOG1, hits give low values): 0.845 (active)
normalized growth (locus YLR133W, strain CKI1, hits give low values): 0.962
normalized growth (locus YLR403W, strain SFP1, hits give low values): 0.928
normalized growth (locus YML070W, strain DAK1, hits give low values): 0.954
normalized growth (locus YMR001C, strain CDC5, hits give low values): 0.968
normalized growth (locus YMR205C, strain PFK2 (second series), hits give low values): 0.956
normalized growth (locus YMR277W, strain FCP1, hits give low values): 0.965
normalized growth (locus YNL006W, strain LST8, hits give low values): 0.969
normalized growth (locus YNL020C, strain ARK1, hits give low values): 0.941
normalized growth (locus YNL161W, strain CBK1, hits give low values): 0.968
normalized growth (locus YNL183C, strain NPR1, hits give low values): 0.989
normalized growth (locus YNL207W, strain RIO2, hits give low values): 0.96
normalized growth (locus YNL222W, strain SSU72, hits give low values): 0.967
normalized growth (locus YNL307C, strain MCK1 (second series), hits give low values): 0.953
normalized growth (locus YOL078W, strain AVO1, hits give low values): 0.963
normalized growth (locus YOL136C, strain PFK27, hits give low values): 0.959
normalized growth (locus YOR061W, strain CKA2, hits give low values): 0.959
normalized growth (locus YOR119C, strain RIO1, hits give low values): 1.02
normalized growth (locus YOR231W, strain MKK1, hits give low values): 0.953
normalized growth (locus YOR329C, strain SCD5, hits give low values): 0.969
normalized growth (locus YPL031C, strain PHO85, hits give low values): 0.939
normalized growth (locus YPL153C, strain RAD53, hits give low values): 0.935
normalized growth (locus YPL204W, strain HRR25, hits give low values): 0.926
normalized growth (locus YPL209C, strain IPL1, hits give low values): 0.969
normalized growth (locus YPL256C, strain CLN2, hits give low values): 0.905
normalized growth (locus YPR025C, strain CCL1, hits give low values): 0.972
normalized growth (locus YPR106W, strain ISR1, hits give low values): 0.954
normalized growth (locus YPR111W, strain DBF20, hits give low values): 0.952
normalized growth (strain NNK1, hits give low values): 0.946
normalized growth (strain TSCII, hits give low values): 0.964

Source: PubChem BioAssay AID1159580 (chemical genetic matrix, 2015)
